# According to PubChem BioAssay:
# Active and inactive are the calls of the source.
# What was measured:
# [1] = tested on: PRMT1 (protein arginine N-methyltransferase 1); experiment: PRMT1 binders on small-molecule microarrays, primary screen, biochemical, small-molecule microarray, 635 nm fluorescence (AID 1088); conditions: small-molecule microarray binding, higher = more signal;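 note: binding of Prmt1 protein to compounds spotted on small-molecule microarray slides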
# [2] = yeast growth modulation, basal conditions, primary screen, YJM789 clinical isolate, OD600, 24 h (AID 1089);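 note: growth of clinical yeast isolate S. cerevisiae YJM 789 seeded 1000 cells per well; test concentration not given here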; conditions: S. cerevisiae YJM789 growth, higher = more signal, called active from +8 up or from −8 down
# [3] = fission yeast growth modulation, primary screen, strain 972, OD600, 24 h, no modulator (AID 1090);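 note: basal condition with compound alone and no growth modifier present; test concentration not given here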; conditions: S. pombe 972 growth, higher = more signal, called active from +8 up or from −8 down
# [4] = S. cerevisiae growth modulation with rapamycin, primary screen, strain BY4716, OD600, 96 h (AID 1091); conditions: higher = more signal, called active from +8 up or from −8 down; note: test concentration not given here
# [5] = molecular target: Torsin-1A-interacting protein 2 (Homo sapiens) (UniProt Q8NFQ8); experiment: LULL1 binders on small-molecule microarray, primary screen, cell lysate, human LULL1 lysate, 635/667 nm fluorescence (AID 1092); conditions: hLULL1 lysate binding, 635 nm fluorescence, higher = more signal;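 note: probe is lysate of COS7 cells overexpressing human LULL1; score merges per-feature 667 nm fluorescence with signal-to-noise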
# [6] = E. coli growth modulation, two-sided OD650, primary screen, E. coli filamentation project, strain DRC41, 24 h (AID 1093); conditions: OD650, 24 h, higher = more signal, called active from +8 up or from −8 down;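 note: MC1000 strain lacking acrAB efflux and sulA so SOS filamentation is blocked; test concentration not given here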
# [7] = small-molecule microarray binders of probe aLefty2, primary screen, biochemical, biotinylated probe, 635/667 nm fluorescence (AID 1094); conditions: higher = more signal;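 note: score merges spot fluorescence near 667 nm with spot signal-to-noise ratio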
# [8] = tested on: Noggin (protein binding on small-molecule microarray); experiment: Noggin binders on small-molecule microarray, primary screen, biochemical, 635/667 nm fluorescence (AID 1095); conditions: 635 nm fluorescence, higher = more signal;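 note: score merges 667 nm feature fluorescence with signal to noise over triplicate slides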
# [9] = molecular target: Neurogenic locus notch homolog protein 3 (Homo sapiens) (UniProt Q9UM47); experiment: NOTCH3 binders on small-molecule microarray, primary screen, biochemical, 635/667 nm fluorescence (AID 1096); conditions: NOTCH3 binding, 635 nm fluorescence, higher = more signal
# [10] = small-molecule microarray binders of probe aEGFR, primary screen, biochemical, biotinylated probe, 635/667 nm fluorescence (AID 1097); conditions: higher = more signal;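 note: probe is a biotinylated anti-EGFR antibody binding compounds printed on slides; score combines fluorescence near 667 nm and signal to noise of each spot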
# [11] = tested on: Plasmodium falciparum Sir2 (PF13_0152, Sir2A); experiment: pfSir2 binders on small-molecule microarrays, primary screen, biochemical, small-molecule microarray, 635 nm fluorescence (AID 1098); conditions: small-molecule microarray binding, fluorescence 635 nm; higher = more signal;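 note: score merges spot fluorescence intensity with its signal-to-noise ratio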
# [12] = small-molecule microarray binders of probe aDKK1, primary screen, biochemical, biotinylated probe, 635/667 nm fluorescence (AID 1099); conditions: higher = more signal;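 note: score merges 667nm spot fluorescence with signal to noise across triplicate slides; reference of the scale not given here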
# [13] = small-molecule microarray binders of probe aCHRDL2, primary screen, biochemical, biotinylated probe, 635/667 nm fluorescence (AID 1100); conditions: higher = more signal
# [14] = splicing luciferase reporter signal modulators, primary screen, spliceosome inhibition project, cell-based, HEK293, splice +/- reporter (AID 1101); conditions: luminescence, 24 h, higher = more signal, called active from +8 up or from −8 down;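 note: HEK293 cells carrying a splicing-competent luciferase reporter gene; test concentration not given here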
# [15] = molecular target: Fibroblast growth factor 10 (Homo sapiens) (UniProt O15520); experiment: FGF10 binders on small-molecule microarrays, primary screen, biochemical, small-molecule microarray, 635 nm fluorescence (AID 1102); conditions: FGF10 binding, fluorescence 635 nm, higher = more signal
# [16] = tested on: glycogen synthase kinase-3 (GSK3A per assay name; protocol says GSK3B); experiment: GSK3 binders on small-molecule microarrays, primary screen, biochemical, small-molecule microarray, 635 nm fluorescence, GSK3A (AID 1103); conditions: small-molecule microarray binding, fluorescence 635 nm; higher = more signal; note: the record names both GSK3A and GSK3B
# [17] = molecular target: Epidermal growth factor receptor (Homo sapiens) (UniProt P00533); experiment: EGFR binders on small-molecule microarrays, primary screen, biochemical, small-molecule microarray, 635 nm fluorescence (AID 1104); conditions: EGFR binding, higher = more signal;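 note: score merges 667 nm emission intensity with spot signal to noise over triplicate slides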
# [18] = molecular target: Follistatin-related protein 3 (Homo sapiens) (UniProt O95633); experiment: FSTL3 binders on small-molecule microarrays, primary screen, biochemical, small-molecule microarray, 635 nm fluorescence (AID 1105); conditions: FSTL3 binding, higher = more signal;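 note: score merges emission near 667 nm and signal to noise per printed spot across three slides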
# [19] = molecular target: Dickkopf-related protein 1 (Homo sapiens) (UniProt O94907); experiment: DKK1 binders on small-molecule microarrays, primary screen, biochemical, small-molecule microarray, 635 nm fluorescence scan (AID 1106); conditions: DKK1 binding, higher = more signal;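 note: score merges emission near 667 nm with signal to noise over three replicate slides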
# [20] = tested on: Inhibin beta A chain (activin A); experiment: INHBA (activin A) binders on microarrays, primary screen, biochemical, small-molecule microarray, 635 nm fluorescence scan (AID 1107); conditions: small-molecule microarray binding, higher = more signal;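 note: mouse activin A protein probed at 4.33 µg/mL on printed slides; score merges bound-protein fluorescence near 667 nm with spot signal-to-noise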
# Chain of Torsin-1A-interacting protein 2 (Homo sapiens) (Q8NFQ8 whole entry, looked up): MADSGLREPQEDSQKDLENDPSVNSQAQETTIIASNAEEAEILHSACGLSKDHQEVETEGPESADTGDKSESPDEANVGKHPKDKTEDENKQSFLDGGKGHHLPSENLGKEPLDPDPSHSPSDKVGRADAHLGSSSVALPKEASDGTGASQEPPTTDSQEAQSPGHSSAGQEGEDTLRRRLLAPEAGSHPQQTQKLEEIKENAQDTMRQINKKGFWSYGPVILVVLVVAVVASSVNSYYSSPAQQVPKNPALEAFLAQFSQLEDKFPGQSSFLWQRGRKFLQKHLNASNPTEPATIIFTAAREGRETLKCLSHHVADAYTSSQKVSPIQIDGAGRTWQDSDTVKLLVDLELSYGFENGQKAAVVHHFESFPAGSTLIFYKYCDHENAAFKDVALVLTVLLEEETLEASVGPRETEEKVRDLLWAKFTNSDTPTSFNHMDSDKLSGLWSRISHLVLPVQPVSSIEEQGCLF
# Chain of Epidermal growth factor receptor (Homo sapiens) (P00533 whole entry, looked up): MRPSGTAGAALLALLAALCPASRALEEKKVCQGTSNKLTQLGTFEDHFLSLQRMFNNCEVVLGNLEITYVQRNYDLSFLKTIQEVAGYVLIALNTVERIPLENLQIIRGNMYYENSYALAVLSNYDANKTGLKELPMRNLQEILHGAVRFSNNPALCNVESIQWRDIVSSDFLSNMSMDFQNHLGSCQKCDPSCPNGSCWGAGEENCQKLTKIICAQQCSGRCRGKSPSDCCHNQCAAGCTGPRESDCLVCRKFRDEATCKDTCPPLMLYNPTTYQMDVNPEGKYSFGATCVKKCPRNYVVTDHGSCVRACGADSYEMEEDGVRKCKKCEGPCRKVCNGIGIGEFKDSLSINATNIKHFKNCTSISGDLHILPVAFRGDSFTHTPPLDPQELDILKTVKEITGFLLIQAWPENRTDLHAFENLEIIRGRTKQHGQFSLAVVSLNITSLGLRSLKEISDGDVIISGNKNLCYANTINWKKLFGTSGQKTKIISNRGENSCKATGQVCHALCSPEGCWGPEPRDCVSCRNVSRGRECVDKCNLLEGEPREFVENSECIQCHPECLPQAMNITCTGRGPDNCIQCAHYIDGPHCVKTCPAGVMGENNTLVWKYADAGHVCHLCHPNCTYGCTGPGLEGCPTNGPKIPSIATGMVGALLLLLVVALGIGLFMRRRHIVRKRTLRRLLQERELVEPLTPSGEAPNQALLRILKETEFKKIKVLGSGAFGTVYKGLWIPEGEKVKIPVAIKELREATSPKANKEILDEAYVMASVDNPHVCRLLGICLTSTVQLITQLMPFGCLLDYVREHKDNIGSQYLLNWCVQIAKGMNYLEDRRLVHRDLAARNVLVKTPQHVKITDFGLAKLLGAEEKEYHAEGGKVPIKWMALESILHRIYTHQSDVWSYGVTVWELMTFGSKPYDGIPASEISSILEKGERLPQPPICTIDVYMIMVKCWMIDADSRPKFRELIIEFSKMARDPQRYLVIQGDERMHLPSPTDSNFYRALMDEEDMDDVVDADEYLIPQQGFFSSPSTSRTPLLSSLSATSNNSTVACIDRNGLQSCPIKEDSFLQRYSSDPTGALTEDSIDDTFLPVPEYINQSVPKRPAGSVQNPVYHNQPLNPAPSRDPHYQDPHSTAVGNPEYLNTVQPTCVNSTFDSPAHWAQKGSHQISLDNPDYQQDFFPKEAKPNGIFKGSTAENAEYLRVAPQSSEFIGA
# Chain of Neurogenic locus notch homolog protein 3 (Homo sapiens) (Q9UM47 whole entry, looked up): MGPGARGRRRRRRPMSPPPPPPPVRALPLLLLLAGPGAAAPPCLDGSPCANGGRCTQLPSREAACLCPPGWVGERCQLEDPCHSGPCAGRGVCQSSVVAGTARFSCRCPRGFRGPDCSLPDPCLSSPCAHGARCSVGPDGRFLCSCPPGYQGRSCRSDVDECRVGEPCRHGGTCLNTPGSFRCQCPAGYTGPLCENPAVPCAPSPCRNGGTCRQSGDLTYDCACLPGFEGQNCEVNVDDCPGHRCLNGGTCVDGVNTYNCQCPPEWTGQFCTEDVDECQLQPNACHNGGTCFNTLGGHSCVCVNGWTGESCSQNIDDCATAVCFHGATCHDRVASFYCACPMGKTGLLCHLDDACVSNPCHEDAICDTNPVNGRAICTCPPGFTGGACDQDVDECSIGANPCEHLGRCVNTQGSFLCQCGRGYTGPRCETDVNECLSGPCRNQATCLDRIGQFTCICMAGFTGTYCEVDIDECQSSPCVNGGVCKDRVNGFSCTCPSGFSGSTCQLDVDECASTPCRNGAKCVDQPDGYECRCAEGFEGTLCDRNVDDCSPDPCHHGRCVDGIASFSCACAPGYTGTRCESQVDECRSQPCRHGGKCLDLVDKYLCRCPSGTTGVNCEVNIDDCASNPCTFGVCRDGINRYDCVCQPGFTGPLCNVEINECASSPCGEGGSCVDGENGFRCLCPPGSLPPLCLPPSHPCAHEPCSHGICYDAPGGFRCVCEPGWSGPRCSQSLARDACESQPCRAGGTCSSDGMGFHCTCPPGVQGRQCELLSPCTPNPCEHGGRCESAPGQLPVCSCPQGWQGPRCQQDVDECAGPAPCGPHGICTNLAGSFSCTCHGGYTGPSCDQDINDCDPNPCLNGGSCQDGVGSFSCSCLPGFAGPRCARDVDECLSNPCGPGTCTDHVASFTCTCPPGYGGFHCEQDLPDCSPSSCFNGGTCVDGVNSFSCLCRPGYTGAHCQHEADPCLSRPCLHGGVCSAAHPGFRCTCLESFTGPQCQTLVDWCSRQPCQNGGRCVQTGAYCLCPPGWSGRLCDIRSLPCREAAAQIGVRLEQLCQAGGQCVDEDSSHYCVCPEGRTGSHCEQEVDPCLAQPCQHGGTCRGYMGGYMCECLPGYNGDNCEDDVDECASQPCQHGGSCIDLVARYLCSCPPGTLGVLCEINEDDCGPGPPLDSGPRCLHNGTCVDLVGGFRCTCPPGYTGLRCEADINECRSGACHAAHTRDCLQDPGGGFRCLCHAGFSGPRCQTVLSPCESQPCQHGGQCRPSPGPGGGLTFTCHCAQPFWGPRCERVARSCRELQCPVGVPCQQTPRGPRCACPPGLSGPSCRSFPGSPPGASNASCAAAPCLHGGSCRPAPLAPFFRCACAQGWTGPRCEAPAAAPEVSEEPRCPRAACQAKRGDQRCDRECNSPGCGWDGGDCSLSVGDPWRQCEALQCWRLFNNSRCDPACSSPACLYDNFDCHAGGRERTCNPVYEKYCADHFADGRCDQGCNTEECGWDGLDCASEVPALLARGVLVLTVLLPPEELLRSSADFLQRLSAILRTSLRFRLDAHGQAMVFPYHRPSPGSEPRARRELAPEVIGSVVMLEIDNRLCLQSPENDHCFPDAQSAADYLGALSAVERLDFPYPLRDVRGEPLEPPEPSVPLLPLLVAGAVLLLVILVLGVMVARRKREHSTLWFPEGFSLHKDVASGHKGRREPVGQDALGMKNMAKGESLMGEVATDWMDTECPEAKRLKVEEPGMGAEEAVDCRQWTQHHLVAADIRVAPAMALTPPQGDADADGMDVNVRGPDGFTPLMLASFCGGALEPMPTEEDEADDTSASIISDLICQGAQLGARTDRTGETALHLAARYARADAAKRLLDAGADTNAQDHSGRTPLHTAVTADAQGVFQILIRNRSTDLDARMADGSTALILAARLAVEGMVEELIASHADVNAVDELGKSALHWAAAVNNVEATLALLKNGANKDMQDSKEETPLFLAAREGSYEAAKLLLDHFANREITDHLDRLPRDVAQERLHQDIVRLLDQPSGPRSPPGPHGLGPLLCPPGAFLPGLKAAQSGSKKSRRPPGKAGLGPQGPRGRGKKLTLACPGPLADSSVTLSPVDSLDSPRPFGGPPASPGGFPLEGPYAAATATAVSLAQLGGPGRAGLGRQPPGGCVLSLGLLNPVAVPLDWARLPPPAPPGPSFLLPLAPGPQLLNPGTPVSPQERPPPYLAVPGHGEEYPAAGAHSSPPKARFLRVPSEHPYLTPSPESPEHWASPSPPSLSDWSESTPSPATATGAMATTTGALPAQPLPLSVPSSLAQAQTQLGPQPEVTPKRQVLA
# Chain of Follistatin-related protein 3 (Homo sapiens) (O95633 whole entry, looked up): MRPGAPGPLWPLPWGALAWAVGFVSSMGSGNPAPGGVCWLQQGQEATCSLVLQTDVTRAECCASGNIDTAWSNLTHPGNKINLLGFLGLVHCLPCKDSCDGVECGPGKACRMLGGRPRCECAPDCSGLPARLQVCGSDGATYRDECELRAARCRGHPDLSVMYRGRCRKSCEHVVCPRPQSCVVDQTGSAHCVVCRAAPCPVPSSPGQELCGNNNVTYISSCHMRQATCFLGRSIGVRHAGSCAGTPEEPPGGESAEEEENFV
# Chain of Dickkopf-related protein 1 (Homo sapiens) (O94907 whole entry, looked up): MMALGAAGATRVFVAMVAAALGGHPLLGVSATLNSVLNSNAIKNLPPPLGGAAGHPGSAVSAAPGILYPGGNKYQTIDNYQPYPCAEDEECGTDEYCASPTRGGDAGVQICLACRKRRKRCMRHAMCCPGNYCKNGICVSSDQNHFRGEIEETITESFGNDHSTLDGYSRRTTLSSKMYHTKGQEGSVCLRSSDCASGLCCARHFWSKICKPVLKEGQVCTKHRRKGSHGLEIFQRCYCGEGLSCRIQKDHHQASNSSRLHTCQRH
# Chain of Fibroblast growth factor 10 (Homo sapiens) (O15520 whole entry, looked up): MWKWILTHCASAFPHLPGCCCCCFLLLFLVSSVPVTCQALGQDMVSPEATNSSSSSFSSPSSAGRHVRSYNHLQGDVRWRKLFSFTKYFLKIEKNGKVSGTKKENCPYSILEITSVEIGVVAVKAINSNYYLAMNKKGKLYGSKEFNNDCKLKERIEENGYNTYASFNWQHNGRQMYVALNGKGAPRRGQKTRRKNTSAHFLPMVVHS
SMILES,composite z-score [1],z-score [2],z-score [3],z-score [4],composite z-score [5],z-score [6],composite z-score [7],composite z-score [8],composite z-score [9],composite z-score [10],composite z-score [11],composite z-score [12],composite z-score [13],z-score [14],composite z-score [15],composite z-score [16],composite z-score [17],composite z-score [18],composite z-score [19],composite z-score [20]
CCCCN1CC=CC23O[C@@H]4/C=C\CCCOC(=O)C4[C@H]2C(=O)N(C(CO)C(C)C)[C@@H]3C1=O (stereo not given in full),-0.385,0.383 (inactive),-0.74 (inactive),0.0577 (inactive),0.601,-0.714 (inactive),-0.165,-0.21,-0.754,0.371,-0.459,-0.277,-0.179,0.558 (inactive),-0.138,-0.115,0.183,-0.436,0.323,1.21
COC(=O)[C@@]1(Cc2ccc(F)cc2)[C@H]2c3cc(C(=O)N(C)C)n(CCc4ccc(O)c(O)c4)c3C[C@H]2CN1C(=O)c1ccccc1,-0.0562,0.278 (inactive),0.955 (inactive),0.987 (inactive),2.56,-0.365 (inactive),0.534,-0.601,0.498,0.253,0.681,0.52,0.828,0.692 (inactive),0.842,-0.292,-0.147,-0.439,-0.372,0.239
COc1ccc([Si](C)(C)[C@H]2[C@H](CC(=O)N3Cc4ccccc4C[C@H]3CO)O[C@@]3(C(=O)N(C)c4c(Br)cc(C)cc43)[C@@H]2C)cc1,1.54,0.344 (inactive),0.788 (inactive),5.53 (inactive),0.986,-0.498 (inactive),-0.0631,1.42,1.09,-0.0828,0.842,-0.149,-0.246,-1.97 (inactive),1.19,0.332,0.552,1.09,0.474,0.96
O=C1OCCC=C[C@H]2OC34C=CCN(c5ccc6ccccc6c5)C(=O)[C@H]3N(CCO)C(=O)[C@@H]4C12 (stereo not given in full),-0.3,-0.735 (inactive),-0.737 (inactive),-0.171 (inactive),-0.686,-0.021 (inactive),-0.314,-0.251,0.301,-0.0353,1.89,-0.886,-0.465,-0.502 (inactive),-0.0326,-0.327,-0.405,-0.114,-0.951,-0.666
CCOC(=O)C1=C[C@@H](C(C)(C)C)N(S(=O)(=O)c2ccc(C)cc2)[C@H]1c1ccc(C#N)cc1,1.56,0.3 (inactive),2.17 (inactive),1.75 (inactive),2.88,0.0374 (inactive),0.419,0.198,1.01,0.126,0.895,0.328,0.113,-0.385 (inactive),0.933,1.11,0.658,1.09,0.512,0.712
COc1ccc([Si](C)(C)[C@@H]2[C@@H](CC(=O)N3Cc4ccccc4C[C@H]3CO)O[C@]3(C(=O)N(Cc4cccc(N5CCOC5=O)c4)c4ccccc43)[C@H]2C)cc1,1.56,-1.45 (inactive),0.837 (inactive),1.77 (inactive),1.15,0.742 (inactive),-0.121,1.42,1.12,-0.0972,1.21,-0.503,-0.562,-0.589 (inactive),0.628,0.717,1.01,1.37,1.21,0.792
COC(=O)[C@H](Cc1ccc(O)cc1)N[C@@H](/C=C/C1CC1)[C@H](O)Cc1ccccc1,0.308,0.687 (inactive),-0.813 (inactive),0.0393 (inactive),-0.243,-0.732 (inactive),-0.251,-0.0001,-0.0155,-0.0828,-0.61,-0.29,-0.33,1.29 (inactive),0.357,-0.444,-0.074,-0.119,0.14,-0.322
O=C1C[C@]2(c3ccc([N+](=O)[O-])cc3)C(=O)N(C3CC3)c3cc(CO)ccc3[C@H]2N1C1CCCCC1,0.788,0.0359 (inactive),0.389 (inactive),-1.04 (inactive),1.2,0.221 (inactive),-0.171,-0.533,-0.105,-0.0656,0.389,-0.0619,0.305,-0.282 (inactive),-0.104,0.139,-0.0618,-0.184,-0.198,0.847
O=C1C[C@@](C(=O)NCc2ccccc2)(c2ccc([N+](=O)[O-])cc2)[C@@H](c2ccc(CO)cc2)N1C1CCCCC1,1.57,-1.69 (inactive),-0.221 (inactive),1.08 (inactive),3.09,0.78 (inactive),-0.206,0.65,0.846,-0.14,1.34,-0.437,0.538,-1.97 (inactive),0.42,0.97,0.123,0.645,0.0339,0.953
COCCOC(=O)N1C(=O)[C@@]2(c3cc(C#CCC(C(=O)OC)C(=O)OC)ccc31)[C@H](C(N)=O)[C@H]1C(=O)O[C@H](c3ccccc3)[C@H](c3ccccc3)N1[C@@H]2c1ccc(O)cc1,1.54,2.77 (inactive),2.65 (inactive),7.43 (inactive),2.58,0.819 (inactive),0.126,1.12,1.07,0.0254,1.09,0.235,0.283,-1.59 (inactive),1.42,0.863,0.69,1,0.938,0.187
[N-]=[N+]=Nc1ccccc1C[C@@]1(C(=O)NCc2ccccc2)N=C(c2ccc(OCCCO)cc2)O[C@@H]1c1ccccc1N=[N+]=[N-],1.58,-0.642 (inactive),-0.468 (inactive),5.27 (inactive),1.69,0.0498 (inactive),0.469,1.2,0.762,0.0883,1.07,0.61,1.01,-0.457 (inactive),1.1,0.913,0.0359,0.309,-0.0102,1.04
COc1ccc(C(O)C2C=CC3C(=O)NC(=O)C3N2Nc2ccc(Cl)cc2Cl)c2ccccc12 (stereo not given),1.01,-10.5 (active),-2.63 (inactive),0.126 (inactive),2.98,-0.708 (inactive),-0.279,-0.494,1.05,-0.176,0.828,0.913,1.15,-0.744 (inactive),0.0892,0.15,-0.582,0.483,-0.284,1.14
O=C(NCCN1CCOCC1)[C@@H]1c2ccccc2C(=O)N(Cc2ccccc2C(F)(F)F)[C@H]1c1ccc(CO)cc1,1.56,-0.451 (inactive),-0.539 (inactive),-0.705 (inactive),1.81,0.75 (inactive),-0.525,-0.982,-0.842,-0.403,0.99,-0.745,-0.31,-0.422 (inactive),-0.393,0.0726,-1.11,-0.708,-1.28,-0.735
COc1ccc([Si](C)(C)[C@@H]2[C@@H](CC(=O)N3CCC[C@H]3CO)O[C@]3(C(=O)N(Cc4cccc(N5CCCCC5=O)c4)c4ccccc43)[C@H]2C)cc1,1.57,-0.965 (inactive),-0.388 (inactive),0.1 (inactive),1.89,0.807 (inactive),-0.183,0.894,0.625,-0.0828,1.29,-0.246,-0.115,0.238 (inactive),0.32,0.523,0.0941,0.747,0.414,0.27
C=CC[C@@]1(C(=O)N(C)C)N=C(c2ccc(OCCCO)cc2)O[C@@H]1c1ccccc1CN=[N+]=[N-],1.55,-0.127 (inactive),-0.0815 (inactive),-0.64 (inactive),3.33,1.42 (inactive),0.264,1.77,1.07,0.538,0.964,1.19,1.13,-0.475 (inactive),1.42,1.33,0.493,1.38,0.488,1.23
C=CCC(OC(C)=O)[C@@H]1[C@@H](N(Cc2cccc3ccccc23)C(=O)Cc2ccc(OC)cc2)c2cc(OCCCO)ccc2N1C(=O)c1ccc2ccccc2c1 (stereo not given in full),1.14,-1.12 (inactive),0.098 (inactive),-1.35 (inactive),1.06,1.1 (inactive),-0.0042,0.115,0.373,-0.0967,0.0596,0.0644,0.256,-1.68 (inactive),0.045,-0.344,0.0359,0.627,0.234,1.35
CC(=O)c1ccc(C(O)C2C=CC3C(=O)N(c4ccccc4)C(=O)C3N2Nc2ccc(C(C)C)cc2)cc1 (stereo not given),1.08,1.24 (inactive),1.55 (inactive),-0.0304 (inactive),2.24,-0.541 (inactive),0.136,0.101,1.07,0.187,0.696,1.46,0.865,-0.385 (inactive),1.01,0.806,0.314,1.25,-0.0216,1.05
CN(C)CCCCNC(=O)[C@H]1C[C@H]2C(=O)NCC(=O)N2[C@H]1c1ccc(O)cc1,0.784,0.873 (inactive),0.981 (inactive),0.144 (inactive),1.21,0.187 (inactive),-0.189,0.15,0.408,-0.139,0.978,-0.114,0.0669,-0.127 (inactive),-0.14,-0.286,-0.603,-0.107,0.0896,-0.0569
CCOC(=O)C1=CCC(c2cc3ccccc3[nH]2)N(CCN2CC(C(=O)OCC)=CCC2c2cc3ccccc3[nH]2)C1 (stereo not given),1.4,-1.61 (inactive),0.97 (inactive),-0.34 (inactive),3.38,0.053 (inactive),0.0094,0.38,0.862,-0.0084,0.497,0.237,0.368,-1.3 (inactive),0.631,1.03,0.149,0.673,0.0665,1.14
